Records with an inconclusive call do not appear. Active and inactive are the calls of the source. Rule for the calls: active = hit-call score of the fitted dose curve at least 0.9, where 1 is the maximum; inconclusive = response in the unintended direction; inactive = score below 0.9.

Read-out in the assay: Cytochrome P450 2C9 (Homo sapiens) (UniProt P11712)
As to the kind of experiment: CLD_CYP2C9_24hr: CellzDirect (CLD) Gene Expression Assay for xenobiotic metabolism (CYP2C9) at 24 hours (AID 2283688). As for the experimental part: CLD_24hr is a cell-based, multiplexed-readout assay that uses hepatocyte, a human liver primary cell, with measurements taken at 24 hours after chemical dosing in a 96-well plate.CLD_CYP2C9_24hr is one of 16 assay component(s) measured or calculated from the CLD_24hr assay. It is designed to make measurements of mRNA induction, a form of inducible reporter, as detected with chemiluminescence signals by Quantitative Nuclease Protection Assay (qNPA) technology.Data from the assay component CLD_CYP2C9_24hr was analyzed at the endpoint, CLD_CYP2C9_24hr, in the positive analysis fitting direction relative to DMSO as the negative control and baseline of activity. Using a type of inducible reporter, gain-of-signal activity can be used to understand changes in the reporter gene as they relate to the gene CYP2C9. Furthermore, this assay endpoint can be referred to as a primary readout. To generalize the intended target to other relatable targets, this assay endpoint is annotated to the cyp intended target family, where subfamily is xenobiotic metabolism.
Human hepatocyte cultures were treated daily for two consecutive days with fresh dosing solutions containing appropriate concentrations of the 320 ToxCast chemicals (chemical identities were blinded to CellzDirect and other ToxCast collaborators), vehicle control (0.2% DMSO), and positive control inducers as summarized in Table 1. Due to the large number of treatment groups and chemicals examined, the ToxCast chemicals were divided into two groups (spanning two independent cultures of hepatocytes from separate donor preparations (Hu778: ToxCast plates 1 and 2; Hu776: ToxCast plates 3 and 4). Each preparation of human hepatocyte cultures was treated with respective vehicle control, medium only control, set of six positive controls/reference chemicals for the five hepatic receptor pathways, and a subset of eight of the ToxCast chemicals (indoxacarb, pyrithiobac-sodium, norflurazon, cyhalofop-butyl, methomyl, thiram, acetochlor, and propiconazole). These replicate data, coupled with internal replicates designed within the blinded ToxCast chemical library, provided additional data to evaluate interindividual differences between hepatocyte preparations and their potential impact on chemical profiles.Cell morphology and integrity were evaluated using phase-contrast microscopy as an indicator of hepatocyte cell health (Tyson & Green, 1987). Cultures for each treatment group (i.e., media, vehicle [0.2% DMSO], positive control inducers [multiple concentrations], and the ToxCast chemicals [multiple concentrations]) were observed and cell morphology was assessed relative to vehicle control cultures at each harvest time point (0, 6, 24, or 48 h). […] Images were evaluated at the conclusion of the study to assess changes in cell integrity and account for the effects of chemical exposure on uncharacteristic changes in concentration-dependent gene expression profiles. The results from these determinations of apparent cytotoxicity were annotated (yes/no) alongside the corresponding qNPA data for reference.At the conclusion of each treatment period, hepatocyte cultures (96-well) were washed with 1 volume of HBSS, lysed by addition of 25 ul ArrayPlate lysis buffer (HTG, Tucson, AZ), and 70 ul/well of Denaturation Oil, denatured by incubation at 95C for 10 min, and frozen at approximately -70C until analysis by nuclease protection assay (qNPA) (Roberts et al., 2007). For qNPA analysis, cell lysates were thawed at 50C for approximately 30 min, qNPA probes were added, and samples were incubated at 95C for 10 min to begin the detection process by denaturing the target RNA, dissociating the duplexes and secondary structure hybridization. At the conclusion of the hybridization period, S1 nuclease reagent was added to each sample to digest all nonprotected nucleotides at 50C for 60-90 min. […]
For `O=C(Nc1ccc([N+](=O)[O-])cc1Cl)c1cc(Cl)ccc1O`, the molecule was called inactive.

As to `CCCCCCC(C)OC(=O)COc1nc(F)c(Cl)c(N)c1Cl` (stereo not drawn), the molecule was classed as inactive.

Turning to `CCCN(CCC)C(=O)SCC`, the molecule was classed as inactive.

`COCCO`: the molecule was classed as inactive.

In the case of `CCCCOC(=O)C(C)Oc1ccc(Oc2ccc(C(F)(F)F)cn2)cc1` (stereo not drawn), the molecule was classed as inactive.

Regarding `CCCCOCCOCCOCc1cc2c(cc1CCC)OCO2`, the molecule was classed as inactive.

For the molecule `CCNc1nc(N)nc(Cl)n1`, the call was inactive.

Turning to `CCCOC(=O)c1ccc(C(=O)OCCC)nc1`, the molecule was classed as inactive.

`CCOC(=O)[C@H](C)Oc1ccc(Oc2nc3ccc(Cl)cc3o2)cc1`: the molecule was classed as inactive.

`CC(C)(c1ccc(O)cc1)c1ccc(O)cc1`: the result was inactive.

On to `CCOC(=O)NCCOc1ccc(Oc2ccccc2)cc1`, for which the outcome was inactive.

For `COC(=O)c1cccc(C)c1S(=O)(=O)NC(=O)Nc1nc(OCC(F)(F)F)nc(N(C)C)n1`, the molecule was called inactive.

Consider `CCCCCOC(=O)COc1cc(N2C(=O)C3=C(CCCC3)C2=O)c(F)cc1Cl`, for which the call was inactive.

Regarding `CCC(O)=C1C(=O)CC(C(=O)O)CC1=O` (stereo not drawn), the molecule was classed as inactive.

Consider `c1ccc(Nc2ccccc2)cc1`, for which the molecule was called inactive.

With `CCCCC(CC)COC(=O)c1ccccc1C(=O)O` (stereo not drawn), the molecule was classed as inactive.

For the molecule `CC1(C)C(C=C(Cl)Cl)C1C(=O)OCc1cccc(Oc2ccccc2)c1` (stereo not drawn), the outcome was inactive.

Turning to `COc1c(Cl)ccc(Cl)c1C(=O)O`, the molecule was called inactive.

These data come from PubChem BioAssay (EPA / NIEHS).
